# Results from ChEMBL document CHEMBL4513216, “Probing the Open Global Health Chemical Diversity Library for Multistage-Active Starting Points for Next-Generation Antimalarials” (ACS Infect Dis, 2020).
# About 8,600 (12%) of roughly 69,000 compounds showed an effect of 50% or more. Many of the other results were omitted from the sample, so strong results are more common in it than they were.
# Test system: Plasmodium berghei
# Experiment: Screen against P. berghei liver stage (PbLuc), transformed with Luciferase, at 10uM
# Assay type: functional, HepG2
# Settings: tested at 10 uM
row,Compound,INHIBITION [%]
1,O=C1CCC2(CCCN(CCc3ccccc3)C2)N1Cc1cccnc1 (stereo unspecified),23.2
2,COc1ccc2c(c1)CCCN2C(=O)CN1CCOC(C)C1 (stereo unspecified),50.9
3,COCC1c2c(cnn2CC2CC2)CCN1Cc1nccs1 (stereo unspecified),7.11
4,COc1ccccc1CC(=O)N1CCC(NCc2ccncc2)CC1,22.275
5,N#Cc1cccc(OCCN2CCCC2C(=O)NCC(F)(F)F)c1 (stereo unspecified),2.93
6,CCc1cc(N(C)CCCO)n2nccc2n1,19.4
7,Cc1ccc(-n2cc(C(=O)NCC(C)Cn3cccn3)nn2)cc1 (stereo unspecified),27.6
8,O=C1COc2cc(C(=O)NS(=O)(=O)c3ccc(F)cc3F)ccc2N1,33.3
9,COc1ccc(CN2CCC3(CC2)CCN(CC2CC2)C3=O)cc1,52.4
10,Cc1nc(CN(C)c2nccc(C(F)(F)F)n2)cs1,50.1
11,COc1ccc(-c2cc(=O)n3c(n2)CCCCC3)cc1,1.45
12,Cc1ccc(C(=O)N2CCO[C@H]3[C@H](OCc4ccccn4)CC[C@@H]32)o1,-31.3
13,CC(C)c1cc(O)nc(C2CCCN2C(=O)C(C)(C)C)n1 (stereo unspecified),23.2
14,CCc1nc(C2CCCN2CC(=O)N2CCCc3ccccc32)no1 (stereo unspecified),15.3
15,O=C(CCOCC(F)(F)F)N1CCCC(n2ccnc2)C1 (stereo unspecified),-63.3
16,CC(O)c1cn(C2CCN(C(=O)C3(C)CCCCC3)CC2)nn1 (stereo unspecified),10.3
17,COCC(Nc1nc(N(C)C)nc2c1CCNCC2)c1ccccn1 (stereo unspecified),34.9
18,COCC1CN(S(=O)(=O)Cc2ccc(C)cc2)Cc2c1cnn2C (stereo unspecified),-0.554
19,Cc1nn(CCO)c(C)c1CNCc1cccnc1N(C)C,19.2
20,Cc1cc(S(=O)(=O)N2CCC(S(C)(=O)=O)C2)ccc1F (stereo unspecified),6.09
21,CCNc1ncc(C(=O)NCc2csc(C)n2)cn1,35.4
22,Cc1cc(-c2cnc(NC3CC3)nc2-c2ccco2)on1,-21.4
23,CCn1cc(-c2cc(C(F)F)n3nc(CC(=O)O)nc3n2)cn1,53
24,COCCN(Cc1ccoc1)S(=O)(=O)c1ccc(F)c(Cl)c1,-31.7
25,CC(C)CN1CCCC(c2nc(O)c3cc(F)ccc3n2)C1 (stereo unspecified),20.1
26,COc1ccnc(N2CCN(C(=O)c3cc(C4CC4)[nH]n3)CC2)n1,25.1

row,Compound,INHIBITION [%]
1,CN(C)C(=O)c1cn[nH]c1C1(C)CCCN(Cc2ccccn2)C1 (stereo unspecified),40
2,CN(C)C(=O)c1nc2c(n1C)CCN(Cc1ccccc1)C2,-31.4
3,O=C(NC1CCC(O)CC1)c1ccc2nc(-c3ccc(F)cc3)cn2c1 (stereo unspecified),35.5
4,O=C(NCc1cnc2n1CCN(Cc1ccoc1)C2)c1ccno1,63.8
5,Cc1nc(C)n(CC2CCCN2Cc2nc3ccccc3o2)n1 (stereo unspecified),33.8
6,Cc1ccc(S(=O)(=O)N2CC[C@@H]3C[C@H](NC(=O)c4[nH]ncc4Br)[C@@H]32)cc1,35.9
7,CCCNC(=O)c1c(-n2cnnn2)sc2c1CCC2,26.1
8,CCN(Cc1ccncc1)CC1(C)Cc2c(N)nc(N)nc2O1 (stereo unspecified),14.27
9,COc1ncccc1C(=O)N1CCCC1c1nc(-c2ccccc2)no1 (stereo unspecified),64.9
10,Cc1ccccc1OCCC(=O)OC(C)C(=O)Nc1sccc1C(N)=O (stereo unspecified),45.1
11,O=C(c1ccncc1F)N1Cc2nc(CN3CCCCC3)oc2C1,51.2
12,O=C(c1cccs1)N1CCOCC2(C1)CN(c1cccnc1)C(=O)CO2 (stereo unspecified),0.618
13,CC(C)COC(=O)N1CCCN(C(C)c2nnc(CC(C)C)o2)CC1 (stereo unspecified),4.22
14,Cc1cc(CN2C[C@@H]3CN(C(=O)c4cccn4C)CCO[C@@H]3C2)no1,89.3
15,CN(C)Cc1nnc2n1CCN(c1cnccn1)CC2,-4.02
16,CC(CC1CC1)NCCCN1CCCN(C)CC1 (stereo unspecified),-7.94
17,O=c1[nH]c(-c2ccncc2)ncc1-c1ccnc(NC2CC2)n1,18.9
18,CC(=O)N1CC(=O)N(c2ccsc2)CC12CCN(Cc1ccoc1)C2 (stereo unspecified),-3.58
19,Cc1cnc(C(=O)N2C[C@@H]3CN(CC4CCCC4)CCO[C@@H]3C2)cn1,13.6
20,CCc1nc(C(=O)N2CC(C(C)C)Nc3ccccc32)c[nH]1 (stereo unspecified),3.13
21,CCCC(=O)N(CCCN1CCOCC1)c1nc2c(F)cccc2s1,32.1
22,CN(C)C(=O)c1ccc(C2CCCN2C(=O)CCC2=NNC(=O)CC2)s1 (stereo unspecified),56.7
23,COCCC(=O)N1CCC(c2ncncc2-c2ccnc(N)c2)C1 (stereo unspecified),0.696
24,C=C(C)COc1cccc(CNCc2nc3ccccc3c(=O)[nH]2)c1,28.5
25,COCCC(=O)NCc1cccnc1-n1cnc2ccccc21,33.9
26,Cc1noc(C)c1S(=O)(=O)NCC(C)(O)c1ccc2c(c1)OCO2 (stereo unspecified),31.3

row,Compound,INHIBITION [%]
1,O=C(NCC1CC1)c1cc2c(s1)CCN2C(=O)c1cccnc1,-26.1
2,Cc1cc(CCC(=O)N(C)C)nc(C2CCCCN2)n1 (stereo unspecified),26.3
3,Cc1nn(C)cc1-c1cc(C(F)F)nc(NC2CCCCC2)n1,26.9
4,CC(=O)Nc1nc(C)c(S(=O)(=O)NCCc2cccnc2)s1,13
5,Cc1noc2ncc(C(=O)N3CCCC(n4cccn4)C3)cc12 (stereo unspecified),27.8
6,COc1cccc(S(=O)(=O)CCN2CCCC2c2ccc[nH]2)c1 (stereo unspecified),32.3
7,Cc1cc(-c2cnc(N3CCNC(=O)C3)nc2-c2ccc(C)o2)on1,35.8
8,O=C(NCCN1CCC(c2cccs2)CC1)Nc1cccs1,9.54
9,Cc1cccc2sc(NC(=O)CN3CCCC4(CC3)CNC(=O)O4)nc12 (stereo unspecified),38.7
10,Cn1cc(C(=O)N2CCN(Cc3cscn3)CC2)ccc1=O,-8.22
11,CC1CN(C)CCN1C(=O)c1ccn(-c2cccc(Cl)c2)n1 (stereo unspecified),10
12,CC(C)CCN(C)Cc1ccccc1-c1nc(C(C)C)cc(=O)[nH]1,-6.83
13,Cc1ccnc(C2CCN(C(=O)c3cnn(C)c3)CC2)n1,50.3
14,Cc1cnc(CN2CCN(c3ccnc(-c4ccccc4)n3)CC2)cn1,47.2
15,Cc1ccnc(N2CCC(C(N)=O)CC2)n1,63.4
16,OC1CCN(C2CCN(c3ccc(Cn4ccnc4)cn3)CC2)CC1,24.4
17,COCCn1c(=O)n(Cc2ccc(Cl)s2)c2cc(C(=O)O)ccc21,32.3
18,COCC1CN(Cc2ccncc2)Cc2nn(C)cc21 (stereo unspecified),-5.05
19,O=C1CN(C(=O)c2cc3c(F)cc(Br)cc3[nH]2)CCN1,-44.2
20,CC(C)c1nnc(CN2CC(n3cccn3)C2)o1,-145
21,CC[S+]([O-])CCc1nc(CC(C)C)nn1-c1ccc2c(c1)OCCO2 (stereo unspecified),30.3
22,CC(C)NCc1cccnc1N1CCN(c2ccccn2)CC1,37.7
23,Cc1nc(CC(=O)NS(=O)(=O)c2cccc3cnccc23)cs1,6.33
24,Cc1cc(Oc2ccccc2C)nc(C2CCCN2)n1 (stereo unspecified),4.41
25,CCOC(=O)c1cnn(C2CCN(C(=O)CC(C)(C)C)CC2)c1N,-17.4
26,CCn1ccc(C(=O)N2CCCC2(C)c2nc(C)cc(N(C)C)n2)n1 (stereo unspecified),-4.51

row,Compound,INHIBITION [%]
1,CC(C)c1nccn1C1CCCN(C(=O)c2ccc3nncn3c2)C1 (stereo unspecified),36.1
2,CN(C(=O)c1ccn(C)n1)[C@@H]1CCC[C@@H](Oc2ccccc2)[C@@H]1O,35.2
3,CC(C)=CCN1CCN(CCCOc2ccccc2)[C@H]2CS(=O)(=O)C[C@H]21,-25.7
4,CN(Cc1ccoc1)C(=O)C1CCN(C(=O)C2CCCC2)CC1,61.1
5,CC(C)c1noc(CN(Cc2ccc(F)cc2)C2CC2)n1,82.4
6,CC(C(=O)NCc1ccc(N2CCN(C)CC2)nc1)n1cccn1 (stereo unspecified),2.243
7,CC(=O)c1ccc(S(=O)(=O)N2CCCC2CN2CCCC2)cc1 (stereo unspecified),51.1
8,Cc1cc(N2CCCC(c3n[nH]c4ncccc34)C2)ncn1 (stereo unspecified),26.3
9,CC(C)c1nc2c(n1C)CCN(Cc1cccc(OCC(N)=O)c1)C2,7.08
10,Cc1ccc(S(=O)(=O)NCCCN2CCC(O)CC2)cc1Cl,51.4
11,COCC(=O)NC1CCN(c2cccc(OC(F)(F)F)c2)C1=O (stereo unspecified),42.3
12,O=C(NCc1ccc(OCC2CC2)nc1)c1c(F)cccc1F,-26.8
13,CSCCC(=O)N1CCN(CC(O)C(C)(C)C)CC1 (stereo unspecified),-46.4
14,Cc1nc2n(n1)CC(Nc1nc(C(F)(F)F)nc3ccccc13)CC2 (stereo unspecified),-59.3
15,Cc1ccccc1CNC(C)c1ccc(OCC(=O)NC2CC2)cc1 (stereo unspecified),7.08
16,CC(C)C(O)C1(CNC(=O)Nc2ccc(CN3CCOC3=O)cc2)CC1 (stereo unspecified),65.3
17,CC(=O)N[C@@H]1CN(c2nc(C(N)=O)cs2)C[C@H]1c1ccc(C)o1,35
18,CNC(=O)C1(c2cnccn2)CCCN1C(=O)c1ncccc1C (stereo unspecified),19.6
19,CCc1nccn1-c1cccc(C2CCCN2S(=O)(=O)N(C)C)n1 (stereo unspecified),36.7
20,Clc1ccccc1C1(c2ccnc(-c3ccncc3)n2)CCNCC1,55.1
21,CC(C)OC(=O)N1CCCC(c2nccn2Cc2ccncc2)C1 (stereo unspecified),50.3
22,Cc1nn(C)cc1-c1cc(-c2cn(C)nc2C)n(CC(=O)NC2CC2)n1,15.2
23,O=C(C1CC1)N1CCC2(CC1)CNc1ccc(F)cc12,8.85
